Data reported in PubChem BioAssay AID493240 (Broad Institute, 2011).
Hit rate of the full screen: of about 1,300 compounds, about 270 (21%) were called active. A selection follows. Potency and affinity values are given separately. Unmarked numbers belong to inactive results. No rule for the calls is given here.

test: SK-MEL-5 parental cell viability loss, dose response, orthogonal assay for MITF inhibitor project, CellTiter-Glo, cherry-picked, set 3 (AID 493240); details: SK-MEL-5 viability, ATP luminescence (CellTiter-Glo), 24 h; series mostly up to 35 µM; activity change, negative = viability loss: at the top concentration

Row | Compound | activity change, negative = viability loss
1 | COc1ccc(C(=O)NCCSc2ccccc2C)cc1 | -5.8%
2 | CCOc1ccc(NC(=O)c2ccccn2)cc1 | -35.5%
3 | CC(C)N=C(NS(=O)(=O)c1ccccc1)C(Cl)(Cl)Cl | -23.2%
4 | O=C(Cn1cnc2ccccc2c1=O)Nc1ccc2c(c1)OCCO2 | 10.4%
5 | Cc1nn(C)cc1/C=C/C(=O)c1cccs1 | 8.31%
6 | Cc1ccn2c(Nc3ccccc3)c(-c3ccccn3)nc2c1 | -14.3%
7 | O=[N+]([O-])c1cc(C(F)(F)F)ccc1NCCc1ccccn1 | -3.91%
8 | COc1ccc(COC(=O)c2n[nH]c3ccccc23)cc1F | -7.19%
9 | Cc1cc(Br)ccc1OCc1nc(-c2cccnc2)no1 | 14.9%
10 | O=C(NC1CCCCCC1)c1cc2ccccc2oc1=O | -9.29%
11 | CCOC(=O)c1cc([N+](=O)[O-])c([N+](=O)[O-])cc1NC(C)=O | -32.7%
12 | N/C(=N\OC(=O)c1ccccc1)c1ccccn1 | -21.8%
13 | N/C(CS(=O)(=O)c1ccccn1)=N\OC(=O)c1ccccc1Cl | 8.81%
14 | O=C(Nc1ccc2c(c1)OCCO2)c1ccoc1 | -7.66%
15 | COc1ccccc1NC(=O)c1cnc(SCC(=O)NCC2CCCO2)n(C)c1=O (stereo not drawn) | -27.9%
16 | COc1ccc(Cn2c(-c3ccc(C)cc3)c[n+]3ccccc23)cc1 | -49.3%
17 | COc1ccc2oc(=O)c(C(=O)Nc3ccccc3C)cc2c1 | -6.86%
18 | CCC[n+]1c(C)sc2c3c(ccc21)CCCC3 | -21.6%
19 | O=C(Nc1ccccc1)C1Cc2ccccc2CN1C(=O)c1ccco1 (stereo not drawn) | 1.45%
20 | Cc1ccc(OCCNCc2ccccc2)c(C)c1 | 1.07%
21 | Cc1cc(Cl)ccc1NC(=O)c1ccc2c(c1)OCO2 | -10.1%
22 | CN(C)c1ccc(/C=C(\C#N)c2ccccn2)cc1 | -43.4%
23 | O=C1NC2c3c(I)sc(I)c3C(=O)C2O1 (stereo not drawn) | -15.1%
24 | C/C(=N\Nc1cc(N2CCOCC2)ncn1)c1ccccc1 | 19.8%
25 | O=C(Nc1ccccc1N1CCN(C(=O)c2ccccc2)CC1)c1ccc([N+](=O)[O-])o1 | -6.17%

Row | Compound | activity change, negative = viability loss
26 | COc1ccccc1N1CCN(/N=C/c2cccc(Cl)c2)CC1 | -4.32%
27 | O=C(CS(=O)c1ccc(C(F)(F)F)cc1[N+](=O)[O-])Oc1ccccc1 (stereo not drawn) | -93.2%
28 | O=C(/C=C\c1ccccc1)NCC(=O)N/N=C/c1ccc(O)cc1O | -7.76%
29 | CCOC(=O)/C=c1/s/c(=C/c2ccc3cc(OC)ccc3c2)c(=O)n1CC(=O)NCC1CCCO1 (stereo not drawn) | -41.9%
30 | CC(C)(C)C(=O)/C(=C/c1ccncc1)n1cncn1 | -44.7%
31 | c1ccc(OCc2nn3c(-c4ccccn4)nnc3s2)cc1 | 3.29%
32 | O=C(N/N=C/c1ccccc1Cl)c1n[nH]c2c1CCCC2 | -40.5%
33 | N#Cc1cnn2cc(CCN3CCOCC3)c(-c3ccc(F)cc3)nc12 | 0.968%
34 | CCCCC(=O)N/C(N)=N/c1nc2ccccc2o1 | 3.53%
35 | C=CCn1cccc(C(=O)Nc2ccc(C)c(Cl)c2)c1=O | -10.8%
36 | N#C/C(C(=O)c1ccccc1)=C1/CCCCCN1 | -0.854%
37 | Cc1ccc2cc(NC(=O)Cc3ccccc3)ccc2n1 | -7.87%
38 | COc1cccc(/C=C2/Sc3ccc(C(=O)NCCN4CCCC4)cc3NC2=O)c1 | -38.4%
39 | COc1ccc(/C=C2\Sc3ccc(C(=O)NCCN4CCCCCC4)cc3N(C)C2=O)cc1 | -16.1%
40 | CCN1CCCC1CNC(=O)c1ccc2c(c1)NC(=O)/C(=C\c1ccc(OC)c(OC)c1)S2 (stereo not drawn) | -29.3%
41 | CCN1CCN(CCCNC(=O)c2ccc3c(Cl)c4c(nc3c2)CCCC4)CC1 | -29.4%
42 | Cc1cccc(/C=C2/Sc3ccc(C(=O)NCCN4CCCC4)cc3NC2=O)c1 | -21.4%
43 | CC1(C)CC(=O)c2cnc(N3CCc4ccccc43)nc2C1 | -0.588%
44 | CC1=C/C(=N\NC(=S)Nc2cccnc2)CC(C)(C)C1 | -15.9%
45 | CC(C)(C)NC(=O)CCN(/N=C/c1ccc([N+](=O)[O-])o1)C1=NS(=O)(=O)c2ccccc21 | -1.24%
46 | O=C1CCC2S/C(=C/Nc3ccc(C(F)(F)F)cc3)C(=O)N12 (stereo not drawn) | 12.8%
47 | Nc1nc2n[nH]nc2c(=O)[nH]1 | -2.82%
48 | CN1CCN(c2ccc(NC(=S)NC(=O)c3cccc4ccccc34)cc2)CC1 | -28.7%
49 | CCOc1ccc(-n2c(O)c(/C=N/Nc3nc(C)cc(C)n3)c3ccccc3c2=O)cc1 | -6.14%
50 | O=C1N=C(N2CCOCC2)S/C1=C\C=C/c1ccccc1 | -14.8%

Row | Compound | activity change, negative = viability loss
51 | O=C(c1ccc(F)cc1)N1CCC(c2ccccc2)C1 (stereo not drawn) | 11.6%
52 | COc1ccc2c(c1OC)C(=O)N(c1ccc(C)cc1)C2 | -5.49%
53 | Cc1cnc(NC(=O)c2nn(C)cc2[N+](=O)[O-])s1 | -7.58%
54 | Cn1cc([N+](=O)[O-])c(C(=O)Nc2cc(Oc3ccccc3)cc([N+](=O)[O-])c2)n1 | -22.9%
55 | Cc1ccc(-n2nnnc2CNC(=O)c2ccc([N+](=O)[O-])o2)cc1C | -13.2%
56 | CCc1cc(C=NC2CCCCC2)c(O)s1 | -0.633%
57 | Cc1ccc(-n2[nH]c(=O)c(-c3ccccn3)c2C)cc1 | -46.9%
58 | O=C(CSc1nc2ccccc2[nH]1)c1ccc2c(c1)OCO2 | 8.83%
59 | O=C(Nc1ccc(Br)cc1)c1ccc2c(c1)OCO2 | 7.42%
60 | CCc1ccc(-c2cc(C(=O)Nn3cnnc3)c3ccccc3n2)cc1 | -39.2%
61 | CCc1ccccc1NC(=O)CN(C)C(=O)Cn1ncc(Cl)c(Cl)c1=O | -17.7%
62 | CCOC(=O)c1[nH]cnc1N=Nc1c(O)ccc2ccccc12 | -40.9%
63 | O=[N+]([O-])c1ccc(/C=N/N=C/c2ccc([N+](=O)[O-])o2)o1 | -41.4%
64 | O=C(N/N=C/c1ccc([N+](=O)[O-])o1)c1ccccc1-n1cccc1 | -42.2%
65 | O=C(N/N=C/c1ccc([N+](=O)[O-])o1)c1sc2ccccc2c1Cl | -5.21%
66 | O=C(Cn1ncc(Cl)c(Cl)c1=O)N1CCOCC1 | -6.38%
67 | O=[N+]([O-])c1ccc(/C=N/Nc2ccnc3cc(Cl)ccc23)o1 | -18.4%
68 | COc1cc(OC)cc(C(=O)Nc2ccc3c(c2)OCCO3)c1 | -44.2%
69 | COc1cccc(NC(=O)Nc2cccc(C(=O)O)c2)c1 | -3.36%
70 | C/C(=N/N=C(/C)c1cccs1)c1cccs1 | -16.7%
71 | O=C(Nc1nc(-c2ccccn2)cs1)c1ccccc1-n1cnnn1 | -7.1%
72 | COc1ccc(Br)cc1C(C[N+](=O)[O-])c1c(N)n(C)c(=O)n(C)c1=O (stereo not drawn) | -6.47%
73 | O=C(CCC1CCCN(C(=O)c2cc3ccccc3o2)C1)NCc1ccc(F)c(F)c1 (stereo not drawn) | -25.9%
